# Measurements reported in ChEMBL document CHEMBL4513135, “CO-ADD screening of IQOG CSIS (Spain) compounds”.
# Measured potencies and affinities stand elsewhere.
# What was measured:
# Klebsiella pneumoniae = conditions: Concentration 32 ug.mL-1; ASSAY_TEST Inhibition of Bacterial Growth; detection method Absorption (OD600); MEDIA CAMHB; plate type 384well; NBS; CORNING #3640; time 18 hr
# Candida albicans = conditions: 32 ug/mL
# Cryptococcus neoformans = conditions: Concentration 32 ug.mL-1; ASSAY_TEST Inhibition of Fungal Growth; detection method Resazurin; Absorption (OD600-OD570); plate type 384well; NBS; CORNING #3640
Compound,Inhibition (Klebsiella pneumoniae) [%],Inhibition (Candida albicans) [%],Inhibition (Cryptococcus neoformans) [%]
Nc1ccccc1C(=O)N/N=C/c1c[nH]c2ccccc12,18.84,-0.37,0.1
C#CCNc1nc(NCCCCC2CCN(Cc3ccccc3)CC2)c(C#N)cc1C#N,-10.59,4.43,-10.91
CN(Cc1cn(Cc2ccccc2)nn1)Cc1cc2cc(OCCCC3CCN(Cc4ccccc4)CC3)ccc2n1C,4.39,2.75,-73.92
CC(=O)NC(=Cc1ccccc1)C(=O)O,19.96,2.49,-0.91
CN1C/C(=C\Cl)n2c1c(C#N)c(-c1ccccc1)c(C#N)c2=O,4.05,3.56,-47.27
N#Cc1c(N)nc(N2CCC(Cc3ccccc3)CC2)c(C#N)c1-c1ccccc1,7.85,1.84,-30
N#Cc1cc(C#N)c(N2CCC(O)CC2)nc1N,-4.97,1.52,-52.44
O=C1OC(c2ccccc2)=NC1=Cc1ccc(Cl)cc1,7.19,1.2,-3.18
COC1(N)Oc2ccc3ccccc3c2C(c2ccccc2)C1(Br)C#N (stereo unspecified),-5.7,8.36,-6.17
N#Cc1c(N)nc(N2CCCCC2)c(C#N)c1-c1ccccc1,2.6,1.97,-31.47
N#Cc1c(N)nc(NCCCCC2CCN(Cc3ccccc3)CC2)c(C#N)c1-c1ccccc1,9.09,2.22,0.12
N#Cc1cc(C#N)c(N2CCCC2)nc1N,16.35,1.23,-54.35
